Results filed as inconclusive are left out. Calls of active or inactive are those of the source. How the source made its calls, unless noted: active means hit-call score of the fitted dose curve at least 0.9, where 1 is the maximum; inactive means score below 0.9.
Legend:
[1] = biological target: human Peroxisome Proliferator-activated Receptor delta (PPARd), PPARD (gene 5467) (UniProt Q03181); experiment: ATG_PPARd_TRANS: Attagene TRANS-FACTORIAL HepG2 Assay for human Peroxisome Proliferator-activated Receptor delta (PPARd) (AID 2283002; active means hit-call score of the fitted dose curve at least 0.9, where 1 is the maximum)
How it was run: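 Fluorescence from capillary electrophoresis of labelled RT-PCR reporter fragments gives the signal; DMSO sets baseline. Cells: HepG2 transiently carrying GAL4-UAS reporter units plus chimeric nuclear receptor-Gal4 proteins, exposed to chemicals for 24 h.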

[2] = read-out: Intercellular Adhesion Molecule 1 (ICAM1), ICAM1 (gene 3383); experiment: BSK_3C_ICAM1: BioMAP Diversity Plus: 3C Assay for Intercellular Adhesion Molecule 1 (ICAM1) Biomarker Activity (AID 2283003); conditions: primary human endothelial cells (HUVEC); actives raise or lower the signal
How it was run: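 Human vascular endothelial primary cells, 3C conditions, 24 h treatment. ICAM-1 by ELISA.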

[3] = BSK_3C_Proliferation: Cell Proliferation Assessment in the BioMAP Diversity Plus: 3C Assay (AID 2283006); conditions: primary human endothelial cells (HUVEC);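 on AC50: potency may reflect either rise or fall in cell number versus DMSO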
How it was run: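 Proliferation of human vascular endothelial primary cells after 48 h dosing, quantified as SRB-stained protein at 560 nm relative to DMSO.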

[4] = biological target: human RAR-related Orphan Receptor beta (RORb), RORB (gene 6096) (UniProt Q92753); experiment: ATG_RORb_TRANS: Attagene TRANS-FACTORIAL HepG2 Assay for human RAR-related Orphan Receptor beta (RORb) (AID 2283010; active means hit-call score of the fitted dose curve at least 0.9, where 1 is the maximum)
How it was run: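 In this TRANS-format test, human HepG2 cells express chimeric NR-Gal4 fusion proteins driving GAL4-UAS reporters. After 24 h dosing, reporter transcripts are measured by fluorescent RT-PCR/capillary electrophoresis, with DMSO as negative control.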

[5] = biological target: human RAR-related Orphan Receptor gamma (RORg), RORC (gene 6097) (UniProt P51449); experiment: ATG_RORg_TRANS: Attagene TRANS-FACTORIAL HepG2 Assay for human RAR-related Orphan Receptor gamma (RORg) (AID 2283011; active means hit-call score of the fitted dose curve at least 0.9, where 1 is the maximum)
How it was run: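 Readout: reporter transcript induction (RT-PCR, fluorescent primer extension, capillary electrophoresis) after 24 h compound exposure of transiently transfected HepG2 cells carrying a RORg-Gal4 chimera and GAL4-UAS reporters; DMSO served as baseline, with increasing signal fitted.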

[6] = biological target: Retinoic acid receptor RXR-alpha (Homo sapiens) (UniProt P19793); experiment: ATG_RXRa_TRANS: Attagene TRANS-FACTORIAL HepG2 Assay for human Retinoid X Receptor alpha (RXRa) (AID 2283012; active means hit-call score of the fitted dose curve at least 0.9, where 1 is the maximum)
How it was run: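 Cells (HepG2) carried transiently transfected GAL4-responsive reporter units. Following a 24 h chemical incubation, reporter mRNA induction was read via RT-PCR fragment analysis; DMSO served as negative control and baseline.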

[7] = biological target: human Retinoid X Receptor beta (RXRb), RXRB (gene 6257) (UniProt P28702); experiment: ATG_RXRb_TRANS: Attagene TRANS-FACTORIAL HepG2 Assay for human Retinoid X Receptor beta (RXRb) (AID 2283013; active means hit-call score of the fitted dose curve at least 0.9, where 1 is the maximum)
How it was run: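 Multiplexed TRANS reporter assay in HepG2; 24 h dosing; reporter mRNA by RT-PCR/CE fluorescence; gain-of-signal relative to DMSO.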

[8] = read-out: E-selectin (Homo sapiens) (UniProt P16581); experiment: BSK_3C_Eselectin: BioMAP Diversity Plus: 3C Assay for Eselectin Biomarker Activity (AID 2283015); conditions: primary human endothelial cells (HUVEC); actives raise or lower the signal
How it was run: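 Primary human umbilical vein endothelial cells (3C system) were dosed with chemical and cell-surface E-selectin measured by ELISA 24 h later. Bidirectional curve fitting used DMSO as negative control and baseline.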

[9] = read-out: Interleukin-1 alpha (IL1a), IL1A (gene 3552); experiment: BSK_BE3C_IL1a: BioMAP Diversity Plus: BE3C Assay for Interleukin-1 alpha (IL1a) Biomarker Activity (AID 2283016); conditions: primary human bronchial epithelial cells; actives raise or lower the signal
How it was run: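 Cultures of primary human bronchial epithelial cells receive test chemical. After 24 h, IL-1a is quantified by ELISA, while parallel wells are fixed in TCA and SRB-stained for total protein. Changes in either direction are fitted relative to DMSO.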

[10] = read-out: Monocyte Chemoattractant Protein-1 (MCP1), CCL2 (gene 6347); experiment: BSK_3C_MCP1: BioMAP Diversity Plus: 3C Assay for Monocyte Chemoattractant Protein-1 (MCP1) Biomarker Activity (AID 2283017); conditions: primary human endothelial cells (HUVEC); actives raise or lower the signal
How it was run: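 Primary human umbilical vein endothelial cells (3C system) were exposed to test chemical for 24 h, after which MCP-1 was quantified by ELISA. Activity was fitted bidirectionally against DMSO as negative control and baseline.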

[11] = read-out: Monocyte Chemoattractant Protein-1 (MCP1), CCL2 (gene 6347); experiment: BSK_4H_MCP1: BioMAP Diversity Plus: 4H Assay for Monocyte Chemoattractant Protein-1 (MCP1) Biomarker Activity (AID 2283018); conditions: primary human endothelial cells (HUVEC); actives raise or lower the signal
How it was run: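 Readout: MCP-1 ELISA on compound-treated HUVEC, sampled 24 h post-dosing. Baseline and negative control DMSO; bidirectional fit. Overt toxicity checked alongside by sulforhodamine B protein staining at time of biomarker measurement.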

[12] = read-out: Human Leukocyte Antigen - DR isotype (HLADR), HLA-DRA (gene 3122); experiment: BSK_3C_HLADR: BioMAP Diversity Plus: 3C Assay for Human Leukocyte Antigen - DR isotype (HLADR) Biomarker Activity (AID 2283019); conditions: primary human endothelial cells (HUVEC); actives raise or lower the signal
How it was run: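 Primary human umbilical vein endothelial cells (3C system) were dosed with compound and cell-surface HLA-DR was quantified by ELISA at 24 h. Activity was fitted bidirectionally against DMSO as negative control and baseline.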

[13] = read-out: Interleukin-8 (IL8), CXCL8 (gene 3576); experiment: BSK_3C_IL8: BioMAP Diversity Plus: 3C Assay for Interleukin-8 (IL8) Biomarker Activity (AID 2283020); conditions: primary human endothelial cells (HUVEC); actives raise or lower the signal
How it was run: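 Human vascular endothelial cells (umbilical vein) in the 3C system; IL-8 level detected by ELISA at 24 h post-dose, with DMSO as baseline.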

[14] = read-out: Monokine induced gamma interferon (MIG), CXCL9 (gene 4283); experiment: BSK_3C_MIG: BioMAP Diversity Plus: 3C Assay for Monokine induced gamma interferon (MIG) Biomarker Activity (AID 2283021); conditions: primary human endothelial cells (HUVEC); actives raise or lower the signal;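 on AC50: MIG protein level measured by immunoassay in the treated endothelial cultures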
How it was run: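 After 24 h of treatment, human umbilical vein endothelial cultures (3C system) had their MIG biomarker level determined by ELISA, with DMSO serving as negative control.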

[15] = biological target: Nuclear receptor subfamily 1 group I member 2 (Homo sapiens) (UniProt O75469); experiment: ATG_PXR_TRANS: Attagene TRANS-FACTORIAL HepG2 Assay for human Pregnane X Receptor (PXR) (AID 2283008; active means hit-call score of the fitted dose curve at least 0.9, where 1 is the maximum)
How it was run: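 HepG2 cells transiently transfected with multiple reporter units, here a PXR-GAL4 chimera driving a GAL4-UAS reporter; 24 h compound exposure. Reporter mRNA measured by RT-PCR, FAM labelling and capillary electrophoresis; gain of signal fitted against DMSO baseline.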

[16] = biological target: human Thyroid Receptor alpha (THRa1), THRA (gene 7067) (UniProt P10827); experiment: ATG_THRa1_TRANS: Attagene TRANS-FACTORIAL HepG2 Assay for human Thyroid Receptor alpha (THRa1) (AID 2283014; active means hit-call score of the fitted dose curve at least 0.9, where 1 is the maximum)
How it was run: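 HepG2 cells transiently transfected with multiplexed GAL4-UAS reporter units for exogenous chimeric THRa1-Gal4; reporter mRNA measured 24 h after dosing by RT-PCR, 6-FAM labelling, HpaI digestion and capillary electrophoresis. Gain-of-signal fitted versus DMSO baseline.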

[17] = biological target: Peroxisome proliferator-activated receptor gamma (Homo sapiens) (UniProt P37231); experiment: ATG_PPARg_TRANS: Attagene TRANS-FACTORIAL HepG2 Assay for human Peroxisome Proliferator-activated Receptor-gamma (PPARg) (AID 2283007; active means hit-call score of the fitted dose curve at least 0.9, where 1 is the maximum)
How it was run: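 After 24 h of chemical exposure, transfected HepG2 cells carrying PPARγ-Gal4 chimera reporter constructs are lysed for RNA. Reporter transcripts are measured by RT-PCR and capillary electrophoresis with fluorescent labelling, and gain of signal is fitted versus DMSO.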

[18] = biological target: human Retinoic Acid Receptor gamma (RARg), RARG (gene 5916) (UniProt P13631); experiment: ATG_RARg_TRANS: Attagene TRANS-FACTORIAL HepG2 Assay for human Retinoic Acid Receptor gamma (RARg) (AID 2283009; active means hit-call score of the fitted dose curve at least 0.9, where 1 is the maximum)
How it was run: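 HepG2, RARg-GAL4 TRANS system, 24 h exposure; reporter mRNA by RT-PCR + CE fluorescence; increase over DMSO.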

Measured: AC50

human RAR-related Orphan Receptor gamma (RORg), RORC (gene 6097), sequence (P51449 whole entry, looked up, the tested form may be a part): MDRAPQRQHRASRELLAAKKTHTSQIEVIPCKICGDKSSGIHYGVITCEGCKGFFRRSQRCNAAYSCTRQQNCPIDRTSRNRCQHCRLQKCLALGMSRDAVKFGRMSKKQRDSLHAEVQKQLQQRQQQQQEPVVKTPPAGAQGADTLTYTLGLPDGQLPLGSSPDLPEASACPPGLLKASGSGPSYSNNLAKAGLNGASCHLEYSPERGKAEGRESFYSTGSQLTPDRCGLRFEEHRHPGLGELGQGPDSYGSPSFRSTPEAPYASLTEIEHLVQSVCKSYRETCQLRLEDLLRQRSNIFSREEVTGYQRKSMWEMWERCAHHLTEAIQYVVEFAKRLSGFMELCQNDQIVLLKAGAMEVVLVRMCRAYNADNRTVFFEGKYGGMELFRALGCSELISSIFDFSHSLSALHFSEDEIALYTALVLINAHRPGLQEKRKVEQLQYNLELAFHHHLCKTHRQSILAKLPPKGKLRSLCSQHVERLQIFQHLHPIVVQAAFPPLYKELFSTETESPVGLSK
human Retinoid X Receptor beta (RXRb), RXRB (gene 6257), sequence (P28702 whole entry, looked up): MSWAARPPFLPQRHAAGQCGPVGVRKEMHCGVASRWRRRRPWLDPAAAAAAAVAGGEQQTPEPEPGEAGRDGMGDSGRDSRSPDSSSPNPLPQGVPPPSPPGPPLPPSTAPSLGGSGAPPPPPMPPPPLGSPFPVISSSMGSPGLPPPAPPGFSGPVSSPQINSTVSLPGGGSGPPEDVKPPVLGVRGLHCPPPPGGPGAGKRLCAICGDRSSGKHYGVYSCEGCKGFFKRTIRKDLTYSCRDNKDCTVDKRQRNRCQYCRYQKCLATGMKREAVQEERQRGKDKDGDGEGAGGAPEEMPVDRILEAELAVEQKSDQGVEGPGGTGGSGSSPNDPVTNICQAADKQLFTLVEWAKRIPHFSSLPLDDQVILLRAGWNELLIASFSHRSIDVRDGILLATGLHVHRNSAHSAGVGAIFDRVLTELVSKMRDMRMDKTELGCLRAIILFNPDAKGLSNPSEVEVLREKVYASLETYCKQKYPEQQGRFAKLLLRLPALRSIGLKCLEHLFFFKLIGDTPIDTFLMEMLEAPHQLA
human Peroxisome Proliferator-activated Receptor delta (PPARd), PPARD (gene 5467), sequence (Q03181 whole entry, looked up, the tested form may be a part): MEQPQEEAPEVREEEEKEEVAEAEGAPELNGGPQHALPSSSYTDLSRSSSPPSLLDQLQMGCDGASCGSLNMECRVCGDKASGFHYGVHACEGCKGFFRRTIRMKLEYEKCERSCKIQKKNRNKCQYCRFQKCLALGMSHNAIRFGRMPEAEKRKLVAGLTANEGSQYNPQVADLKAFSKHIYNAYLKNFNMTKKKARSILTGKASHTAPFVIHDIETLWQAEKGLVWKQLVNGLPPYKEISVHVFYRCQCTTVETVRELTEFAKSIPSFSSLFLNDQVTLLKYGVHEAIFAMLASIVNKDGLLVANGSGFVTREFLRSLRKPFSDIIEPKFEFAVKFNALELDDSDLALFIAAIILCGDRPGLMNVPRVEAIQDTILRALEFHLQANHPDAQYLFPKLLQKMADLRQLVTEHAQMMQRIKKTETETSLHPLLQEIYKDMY
E-selectin (Homo sapiens), sequence (P16581 whole entry, looked up): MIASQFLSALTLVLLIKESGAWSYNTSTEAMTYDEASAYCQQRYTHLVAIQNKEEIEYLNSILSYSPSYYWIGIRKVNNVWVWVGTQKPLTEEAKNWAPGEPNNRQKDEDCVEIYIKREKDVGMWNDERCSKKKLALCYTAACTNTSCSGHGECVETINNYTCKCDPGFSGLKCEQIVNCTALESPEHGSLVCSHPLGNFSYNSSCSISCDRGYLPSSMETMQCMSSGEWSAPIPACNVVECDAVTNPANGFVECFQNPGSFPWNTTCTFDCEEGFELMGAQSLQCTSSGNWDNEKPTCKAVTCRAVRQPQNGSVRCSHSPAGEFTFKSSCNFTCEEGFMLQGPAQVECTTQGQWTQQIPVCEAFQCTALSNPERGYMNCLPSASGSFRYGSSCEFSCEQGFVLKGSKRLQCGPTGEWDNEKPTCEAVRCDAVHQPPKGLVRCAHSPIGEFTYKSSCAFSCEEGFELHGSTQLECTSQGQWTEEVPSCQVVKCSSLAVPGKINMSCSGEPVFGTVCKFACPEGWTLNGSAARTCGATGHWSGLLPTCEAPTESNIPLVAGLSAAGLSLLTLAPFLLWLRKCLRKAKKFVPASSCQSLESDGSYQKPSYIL
Nuclear receptor subfamily 1 group I member 2 (Homo sapiens), sequence (O75469 whole entry, looked up, the tested form may be a part): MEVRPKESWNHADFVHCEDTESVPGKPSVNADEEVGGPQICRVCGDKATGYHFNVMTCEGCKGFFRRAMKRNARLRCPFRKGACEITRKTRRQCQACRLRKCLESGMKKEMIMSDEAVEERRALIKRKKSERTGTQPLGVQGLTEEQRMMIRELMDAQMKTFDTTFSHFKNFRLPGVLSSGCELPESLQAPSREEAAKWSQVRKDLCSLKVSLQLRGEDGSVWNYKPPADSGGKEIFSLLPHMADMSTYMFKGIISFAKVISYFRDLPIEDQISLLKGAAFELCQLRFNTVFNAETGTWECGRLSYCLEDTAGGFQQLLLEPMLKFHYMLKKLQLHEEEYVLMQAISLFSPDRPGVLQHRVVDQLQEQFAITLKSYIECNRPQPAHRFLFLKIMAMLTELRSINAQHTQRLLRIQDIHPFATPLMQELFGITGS
Retinoic acid receptor RXR-alpha (Homo sapiens), sequence (P19793 whole entry, looked up, the tested form may be a part): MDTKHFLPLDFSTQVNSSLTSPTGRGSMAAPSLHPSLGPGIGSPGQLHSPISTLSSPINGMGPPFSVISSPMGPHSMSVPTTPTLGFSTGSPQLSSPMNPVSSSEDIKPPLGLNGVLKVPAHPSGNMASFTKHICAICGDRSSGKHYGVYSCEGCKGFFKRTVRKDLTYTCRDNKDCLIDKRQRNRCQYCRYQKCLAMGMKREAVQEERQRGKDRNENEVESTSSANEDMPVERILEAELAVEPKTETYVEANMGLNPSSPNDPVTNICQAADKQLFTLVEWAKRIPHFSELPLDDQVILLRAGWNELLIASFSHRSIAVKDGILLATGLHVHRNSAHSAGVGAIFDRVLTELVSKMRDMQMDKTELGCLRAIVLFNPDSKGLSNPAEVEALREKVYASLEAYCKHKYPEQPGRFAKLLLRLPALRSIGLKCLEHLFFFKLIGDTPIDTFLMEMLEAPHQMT
Peroxisome proliferator-activated receptor gamma (Homo sapiens), sequence (P37231 whole entry, looked up, the tested form may be a part): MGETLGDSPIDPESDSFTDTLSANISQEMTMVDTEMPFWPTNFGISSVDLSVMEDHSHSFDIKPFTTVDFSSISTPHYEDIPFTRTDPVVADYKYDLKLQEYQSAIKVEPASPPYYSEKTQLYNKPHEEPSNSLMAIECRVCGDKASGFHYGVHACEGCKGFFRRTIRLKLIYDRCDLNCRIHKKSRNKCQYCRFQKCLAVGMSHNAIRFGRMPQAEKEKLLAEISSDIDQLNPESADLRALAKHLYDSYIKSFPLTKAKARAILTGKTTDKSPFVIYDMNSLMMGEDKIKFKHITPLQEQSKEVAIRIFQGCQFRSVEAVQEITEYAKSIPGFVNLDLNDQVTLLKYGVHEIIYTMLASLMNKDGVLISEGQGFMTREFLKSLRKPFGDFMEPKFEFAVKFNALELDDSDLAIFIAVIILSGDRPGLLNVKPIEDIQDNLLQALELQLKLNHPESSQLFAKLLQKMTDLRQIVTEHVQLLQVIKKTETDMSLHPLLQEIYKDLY
human RAR-related Orphan Receptor beta (RORb), RORB (gene 6096), sequence (Q92753 whole entry, looked up, the tested form may be a part): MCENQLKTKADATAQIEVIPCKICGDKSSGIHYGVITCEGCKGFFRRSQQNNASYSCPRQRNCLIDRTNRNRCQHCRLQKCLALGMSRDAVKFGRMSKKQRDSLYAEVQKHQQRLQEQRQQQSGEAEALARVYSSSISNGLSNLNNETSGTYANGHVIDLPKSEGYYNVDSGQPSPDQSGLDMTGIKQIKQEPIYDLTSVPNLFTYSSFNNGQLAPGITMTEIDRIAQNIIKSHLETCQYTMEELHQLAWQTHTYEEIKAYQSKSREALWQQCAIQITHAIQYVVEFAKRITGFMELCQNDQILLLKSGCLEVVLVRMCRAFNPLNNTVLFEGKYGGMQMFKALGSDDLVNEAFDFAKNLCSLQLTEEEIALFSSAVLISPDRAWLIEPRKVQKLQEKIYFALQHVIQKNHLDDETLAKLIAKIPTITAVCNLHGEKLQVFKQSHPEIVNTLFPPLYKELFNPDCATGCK
human Thyroid Receptor alpha (THRa1), THRA (gene 7067), sequence (P10827 whole entry, looked up, the tested form may be a part): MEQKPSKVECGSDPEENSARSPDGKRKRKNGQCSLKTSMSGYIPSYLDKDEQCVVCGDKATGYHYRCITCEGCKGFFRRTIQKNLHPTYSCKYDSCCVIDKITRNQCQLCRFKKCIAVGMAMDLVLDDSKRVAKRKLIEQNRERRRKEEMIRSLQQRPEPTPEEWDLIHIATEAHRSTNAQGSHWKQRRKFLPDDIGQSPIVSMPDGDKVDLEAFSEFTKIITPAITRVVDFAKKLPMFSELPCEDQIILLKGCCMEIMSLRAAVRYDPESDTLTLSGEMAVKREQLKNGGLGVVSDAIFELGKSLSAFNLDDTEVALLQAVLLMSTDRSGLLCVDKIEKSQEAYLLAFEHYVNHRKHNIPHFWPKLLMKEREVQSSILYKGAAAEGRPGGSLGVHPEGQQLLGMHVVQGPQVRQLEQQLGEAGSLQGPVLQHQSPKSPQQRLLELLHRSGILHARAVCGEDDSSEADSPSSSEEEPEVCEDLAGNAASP
human Retinoic Acid Receptor gamma (RARg), RARG (gene 5916), sequence (P13631 whole entry, looked up, the tested form may be a part): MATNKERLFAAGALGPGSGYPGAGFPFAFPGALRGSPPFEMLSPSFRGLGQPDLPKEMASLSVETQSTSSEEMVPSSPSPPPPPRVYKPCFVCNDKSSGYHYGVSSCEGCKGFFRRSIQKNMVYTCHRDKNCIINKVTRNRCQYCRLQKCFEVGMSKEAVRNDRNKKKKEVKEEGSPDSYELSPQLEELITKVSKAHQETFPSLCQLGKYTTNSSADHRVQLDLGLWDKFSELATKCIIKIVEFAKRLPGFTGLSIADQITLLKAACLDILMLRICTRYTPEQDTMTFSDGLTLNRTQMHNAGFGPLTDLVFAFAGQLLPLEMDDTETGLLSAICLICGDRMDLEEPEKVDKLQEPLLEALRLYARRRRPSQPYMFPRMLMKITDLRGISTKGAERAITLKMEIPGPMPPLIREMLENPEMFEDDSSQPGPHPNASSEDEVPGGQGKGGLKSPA

COc1cc(C=O)ccc1O
not listed: [15] | [16] | [17] | [18]
inactive: all other assays above

Cc1ccc(N(C)C)cc1
not listed: [4] | [5] | [17] | [18]
inactive: all other assays above

CCCc1cc(=O)[nH]c(=S)[nH]1
not listed: [5] | [6] | [15] | [16] | [18]
inactive: all other assays above

Cc1ccccc1Cl
not listed: [4] | [5] | [6] | [17] | [18]
inactive: all other assays above

Cc1cc(=O)[nH]c(=S)[nH]1
not listed: [6] | [15] | [16] | [17] | [18]
inactive: all other assays above

Nc1ccc(S(=O)(=O)c2ccc(N)cc2)cc1
not listed: [4] | [7] | [16] | [18]
inactive: all other assays above

Cc1nc(C)nc(N2C[C@@H](C)N(c3ccnc([C@@H](C)O)n3)[C@@H](C)C2)n1
active: [15] 82.4 µM
not listed: [1] | [4] | [5] | [7] | [16] | [17]
inactive: all other assays above

NC(=O)Cn1c(=O)cc(CCN2CCN(c3nccc4sccc34)CC2)c2ccc(F)cc21
active: [3] 0.148 µM
not listed: [4] | [5] | [7] | [16] | [18]
inactive: all other assays above

CN[C@H]1CC[C@@H](c2ccc(Cl)c(Cl)c2)c2ccc(S(N)(=O)=O)cc21
inactive: [1] | [17] | [15]
active: [2] 30.9 µM | [3] 6.14 µM | [8] 30.6 µM | [9] 30.3 µM | [10] 27.5 µM | [11] 20 µM | [12] 14.7 µM | [13] 23.9 µM | [14] 37.8 µM
